# ClpP mod: qHTS Assay for Activators of ClpP; ATP-dependent Clp protease proteolytic subunit (Bacillus subtilis (strain 168)), P80244; purified B. subtilis ClpP, FRET peptide cleavage, 20 min; Potency, µM (series often up to 57.5 µM), inactives show at the top dose activity change, negative = active; actives 1.9% (n = 340,000); AID 651965, 2013; active means well fitted falling curve with a large enough effect; inconclusive means small, poorly fitted or top-dose-only effect; inactive means no such curve, though single readings can be large or run the other way; further: potency means the concentration at half of the fitted maximal effect; the source files actives as falling curves though it sought activators and does not explain the sign; nearly all actives have a fitted effect of over 65% in size
# Target sequence (P80244 whole entry, looked up): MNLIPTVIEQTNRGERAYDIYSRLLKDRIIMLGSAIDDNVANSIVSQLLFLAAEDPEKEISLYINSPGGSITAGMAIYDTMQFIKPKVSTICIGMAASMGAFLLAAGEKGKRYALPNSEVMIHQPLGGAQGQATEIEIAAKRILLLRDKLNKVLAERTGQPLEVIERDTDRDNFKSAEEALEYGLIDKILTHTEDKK
#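 FRET quenching reversal measured ClpP activation: 10 microg/mL B. subtilis ClpP at pH 8 with the FRET-FV decapeptide, read at 430 nm after 320 nm excitation. The 20-min minus 0-min signal was scaled between DMSO/no-enzyme wells and ADEP (5.8 microM final).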
# IL1B secr inh: qHTS for Inhibitors of Inflammasome Signaling: IL-1-beta AlphaLISA Primary Screen; THP-1 LPS/ATP IL-1B secretion, AlphaLISA, 16 h; stronger effect = lower value; activity change, % at 57.5 µM; actives 4.7% (n = 360,000); AID 743279, 2014; in the data active means activity change below about -50%; inconclusive means mostly about -30% to -49%; further: on the % scale 0 is the no-effect control and ±100 the full control effect
#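 THP-1 cells pretreated 1 hr with compounds (up to 57.5 uM final), then stimulated with LPS (250 ng/mL final) plus ATP (1.25 mM final); secreted IL-1B measured by AlphaLISA after 16 hr, decreased signal indicating inhibition.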
# TDP1 cell noCPT: qHTS for Inhibitors of human tyrosyl-DNA phosphodiesterase 1 (TDP1): qHTS in cells in absence of CPT; AID 686978, 2013; DT40 Tdp1-/- hTDP1 cells, no CPT, ATP luminescence, 48 h; actives 15% (n = 420,000); Potency, µM (series often up to 46.2 µM), for inactives: top-dose activity change, negative = growth inhibition, usual class: inhibitors; further: potency means the concentration at half of the fitted maximal effect; on the % scale 0 is the no-effect control and ±100 the full control effect; nearly all actives have a fitted effect of over 55% in size
#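 Compound effects on proliferation are scored in DT40 Tdp1-/-;hTDP1 cells in the absence of CPT. ATP levels (CellTiter-Glo luminescence) are recorded after a ≥48 hr, 37 °C incubation.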
# DT40 TDP1 CPT: qHTS for Inhibitors of human tyrosyl-DNA phosphodiesterase 1 (TDP1): qHTS in cells in presence of CPT | Potency, µM (series often up to 46.2 µM), for inactives: top-dose activity change, negative = growth inhibition, most hits filed as inhibitors | actives 12% (n = 420,000) | chicken DT40 Tdp1-/-;hTDP1 cells + 20 nM CPT, ATP luminescence, 48 h; further: potency means the concentration at half of the fitted maximal effect; on the % scale 0 is the no-effect control and ±100 the full control effect; nearly all actives have a fitted effect of over 55% in size
#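 Cell growth measured by CellTiter-Glo luminescence after a minimum 48 h, 37 C compound exposure with 20 nM CPT in Tdp1-knockout DT40 cells stably expressing hTDP1, seeded 400/well; qHTS titration format.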
# D3 antag: qHTS of D3 Dopamine Receptor Antagonist: qHTS | AID 652054, 2013 | actives 2.5% (n = 360,000) | max response, negative = inhibition, % | D3R cells, DiscoveRx beta-arrestin luminescence, antagonist mode; stronger effect = lower value | D(3) dopamine receptor (Homo sapiens), P35462; in the data active means max response below about -50%; inconclusive means no clear call, values can overlap the other calls; further: on the % scale 0 is the no-effect control and ±100 the full control effect
# Target sequence (P35462 whole entry, looked up): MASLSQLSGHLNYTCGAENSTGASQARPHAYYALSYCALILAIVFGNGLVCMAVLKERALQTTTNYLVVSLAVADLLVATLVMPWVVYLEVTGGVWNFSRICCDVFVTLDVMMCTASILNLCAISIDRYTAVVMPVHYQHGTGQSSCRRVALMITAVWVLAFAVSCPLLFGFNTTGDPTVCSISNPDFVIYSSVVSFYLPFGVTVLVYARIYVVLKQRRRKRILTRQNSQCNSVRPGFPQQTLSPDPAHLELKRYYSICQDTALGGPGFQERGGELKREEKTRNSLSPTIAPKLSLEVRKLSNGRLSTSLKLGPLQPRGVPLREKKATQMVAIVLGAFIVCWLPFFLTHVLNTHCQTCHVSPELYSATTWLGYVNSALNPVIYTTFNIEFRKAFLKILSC
#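 Cells expressing the human receptor were seeded at 1500 cells/well, incubated overnight at 37 degrees C in 5% CO2, then exposed to library compounds with dopamine controls for 90 minutes at 37 degrees C before luminescent detection.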
# DRD3 agonist: qHTS of D3 Dopamine Receptor Agonist: qHTS. D3R DiscoveRx beta-arrestin cells, luminescence, 90 min. D(3) dopamine receptor (Homo sapiens), P35462. actives 0.58% (n = 410,000). max activation, %; in the data active means max activation above about 30%; further: 0% is about no effect
#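 Agonist-mode cell screen: cells plated at 1500/well and incubated overnight at 37 °C, then exposed to library compounds for 90 min at 37 °C. Detection reagent was added for 30–60 min at room temperature, and luminescence was read.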
# The depositor's hits bear a star; i = inactive; ? = inconclusive; nt = not tested or not shown. Sampled rows, rich in hits. Any-hit rate of the full collection: about 21%. Unless noted, the call rests on the fitted dose curve; in most records, active means well fitted inhibition curve with a large enough effect; inconclusive means small, poorly fitted or top-dose-only effect; inactive means flat fitted curve, though single readings scatter.
SMILES,ClpP mod,IL1B secr inh,TDP1 cell noCPT,DT40 TDP1 CPT,D3 antag,DRD3 agonist
COc1ccc(-n2c(C)cc(/C=N/Nc3nnc(C)n3N)c2C)cc1,-4.8%,-81.5*,16.4µM*,23.1µM*,-12.7,-12.0
CCCCC(=O)/C=C/n1c(=S)oc2ccccc21,nt,-101.1*,4.11µM*,5.17µM*,-3.1,-1.9
C=C1N(C)c2cc([N+](=O)[O-])c(N)cc2C1(C)C,nt,-53.2*,-29.3%,4.7%,-13.8,-7.0
O=C(COC(=O)c1ccc(Br)cc1)Nc1cccnc1Cl,-2.0%,12.6,0.2%,-2.3%,9.0,3.3
COc1ccc(C(=O)N2CC(=O)Nc3ccc(C)cc3C2c2ccccc2)c(OC)c1 (stereo unspecified),-0.7%,nt,?,?,nt,2.7
Nc1cc(C(=O)O)c(N)c2c1C(=O)c1ccccc1C2=O,0.5%,0.0,?,16.4µM*,-55.0*,-7.9
CCC(C)[C@H](NC(=O)N1CCCCCC1)C(=O)OC (stereo partly specified),-1.5%,2.9,0.0%,-4.6%,-6.5,-2.1
Cc1nn(-c2ccccc2)c(C)c1C(=O)OCc1ccc(C#N)cc1,-2.1%,-8.9,?,?,-17.0,0.9
COc1cccc(CNc2ccc(S(N)(=O)=O)cc2)c1OC,0.6%,15.6,-22.8%,-21.4%,-29.7,-6.0
Cc1ccc(N(C(=O)CNC(=O)c2ccco2)C(C(=O)NC2CCCC2)c2cccnc2)cc1 (stereo unspecified),-0.8%,-19.2,-8.4%,7.3%,-23.2,7.2
Cc1ccc(NC(=O)C(c2ccc(Cl)cc2)N2CCCCC2)cc1 (stereo unspecified),0.9%,-12.3,13µM*,14.6µM*,5.7,-7.0
COc1ccc(OCC#CCNC(C)(C)C)cc1,-2.5%,6.7,-19.8%,-22.5%,-68.8*,-4.1
CC(C)Oc1ccc(C(=O)Nc2nnc(C3=COCCO3)o2)cc1,0.1%,4.3,?,18.4µM*,0.3,-5.2
CN(C)S(=O)(=O)c1ccc(NC(=O)N2CCN(c3ccccc3Cl)CC2)cc1,-2.7%,?,?,-28.0%,-13.9,-9.2
O=C(CN1C(=O)NC2(CCCCCC2)C1=O)N1CCN(c2ccccc2)CC1,-0.2%,-7.1,7.6%,-9.3%,9.9,0.0
CCN(CC)C(=O)C(=O)N/N=C/c1ccc(F)cc1,nt,0.0,1.3%,0.0%,11.3,7.7
COC(=O)Cc1nnc(NC(=O)c2ccccc2)s1,-1.5%,-13.7,-27.9%,-8.4%,-21.0,-5.9
CCO[C@@H]1OC(C(=O)NCc2nc3ccccc3[nH]2)=C[C@H](C2CC2)[C@H]1CCCO,-1.3%,18.2,2.91µM*,4.61µM*,4.6,-0.2
N=C1N(c2ccccc2)C(=S)C(=Nc2ccccc2)N1c1ccccc1,-1.1%,13.1,13µM*,18.4µM*,-61.3*,-10.6
CC(C)C(c1nnnn1C1CCCCC1)N1CCOCC1 (stereo unspecified),-1.7%,-0.7,-3.9%,-12.9%,-18.0,-1.4
CCOc1cc2c3c(c1)C1(Nc4ccccc4S1)C(=O)N3C(C)(C)CC2C (stereo unspecified),0.3%,14.6,?,18.4µM*,18.7,3.7
O=C(Nc1cc(F)cc(F)c1)c1ccc(NCCCN2CCCCCC2)c([N+](=O)[O-])c1,-2.1%,-75.7*,?,?,-2.9,-8.9
N/C(=N\S(=O)(=O)c1cccs1)c1ccccc1,-0.7%,-14.7,-15.6%,-6.0%,-24.5,-0.9
CCN(CC)c1ccc(S(=O)(=O)N2CCOCC2)cc1NC(=O)CN1C(=O)NC2(CCC(C)CC2)C1=O (stereo unspecified),1.2%,-5.8,-16.9%,-22.9%,-17.5,1.4
CC(C)Cc1nnc(NC(=O)CN2C(=O)c3ccccc3C2=O)s1,nt,28.5,-21.2%,1.9%,7.9,1.6
SMILES,ClpP mod,IL1B secr inh,TDP1 cell noCPT,DT40 TDP1 CPT,D3 antag,DRD3 agonist
CCn1c(=N)n(CC(=O)c2ccc(Cl)c(Cl)c2)c2ccccc21,nt,-72.9*,20.6µM*,25.9µM*,24.9,0.5
CCCCNC(=S)N(C)/N=C/c1c(C)[nH]c2ccccc12,-0.5%,32.1,-27.7%,-5.9%,20.9,6.3
CCOc1cc2[nH]c(=S)n(CCCN3CCOCC3)c(=O)c2cc1OCC,-0.3%,7.9,?,?,-71.4*,-54.8
COc1ccc(N(C)S(=O)(=O)c2cccc3cccnc23)c(OC)c1,1.4%,22.2,18.4µM*,?,33.8,30.7*
c1ccc(CNc2ccnc(-c3ccoc3)n2)cc1,nt,nt,-22.2%,-0.6%,nt,nt
CC(C)(C)c1ccc(OCc2cnc(Cl)s2)cc1,nt,-2.9,?,-28.5%,?,-10.0
Cc1cc(C)cc(NC(=O)C(c2ccccc2)N2CCCC2)c1 (stereo unspecified),-1.3%,?,2.91µM*,3.66µM*,-25.3,-4.7
c1ccc2c(NC3CCCC3)nnc(NC3CCCC3)c2c1,?,-23.9,16.4µM*,?,-70.9*,0.7
COc1ccc(CNC(=O)CN2C(=O)CCn3nc(-c4ccccc4)cc32)c(OC)c1,1.7%,nt,-25.7%,-19.1%,nt,1.9
CCSc1ncc(Cl)c(C(=O)Nc2c(C(=O)Nc3cccc(C)c3)oc3ccccc23)n1,-0.1%,nt,2.6%,-16.7%,nt,-5.6
COc1ccc(N2CCN(c3ccc(NC(=O)C4CCCCC4)cc3C#N)CC2)cc1,28.2µM*,15.5,3.2%,-26.7%,2.9,3.0
N/C(=N\OC(=O)c1cc(-c2ccccc2)nc2ccccc12)c1ccccn1,-23.5%,-26.2,11.6µM*,13µM*,61.6,3.7
COCCCN1C(=O)c2[nH]nc(-c3cc(C)cc(C)c3O)c2C1c1ccc(O)c(OC)c1 (stereo unspecified),-1.0%,6.8,?,20.6µM*,-27.5,-3.9
COc1ccc(N2CCN(C(=O)CCc3c(C)nc4cc(-c5ccc(Cl)cc5)nn4c3C)CC2)cc1,-11.3%,nt,-29.2%,1.6%,nt,-9.7
CCc1ccc(CNC(=O)c2ccc3c(c2)c(C)c(C)n3Cc2ccccc2)cc1,25.1µM*,nt,?,18.4µM*,nt,-8.7
COc1ccccc1NC(=O)CN(C)S(=O)(=O)c1cccc2cccnc12,0.7%,-19.0,18.4µM*,35.5%,4.8,0.2
c1ccc(-c2nc(NCC3CC3)nc3ccsc23)cc1,5.1%,23.4,?,16.4µM*,-23.1,-10.7
